Data: PubChem BioAssay (EPA / NIEHS)
Inconclusive results are not listed. Calls of active or inactive are those of the source. Rule for the calls, unless noted: active = hit-call score of the fitted dose curve at least 0.9, where 1 is the maximum; inactive = score below 0.9.

Tests used:
[1] = molecular target: Hepatocyte nuclear factor 3-beta (Homo sapiens) (UniProt Q9Y261); test: ATG_FoxA2_CIS: Attagene CIS-FACTORIAL HepG2 Assay for human Forkhead box A2 (FOXA2) (AID 2282942); details: HepG2 cis-reporter transcription factor activity, 24 h; actives raise or lower the signal
In short: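 HepG2 transiently transfected with a multiplexed cis-promoter reporter library read endogenous FOXA2 activity. After 24 h compound exposure, reporter mRNA was quantified by RT-PCR, HpaI digestion and capillary electrophoresis. Bidirectional fit against DMSO.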

[2] = molecular target: Heat shock factor protein 1 (Homo sapiens) (UniProt Q00613); test: ATG_HSE_CIS: Attagene CIS-FACTORIAL HepG2 Assay for human Heat Shock Transcription Factor 1 (HSE) (AID 2282953); details: HepG2 HSE cis-reporter, Attagene RNA transcription; actives raise or lower the signal
In short: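 Read-out: fluorescence of reporter-specific RT-PCR fragments separated by capillary electrophoresis. HepG2 carrying transfected cis-element reporter units; 24 h dosing; activity fitted in both directions relative to DMSO baseline.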

[3] = ATG_RORE_CIS: Attagene CIS-FACTORIAL HepG2 Assay for human RAR-related Orphan Receptor Element (RORE) (AID 2282959); details: HepG2 Attagene cis-factorial RORE reporter, mRNA; actives raise or lower the signal
In short: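 HepG2 cells carrying transiently transfected cis-regulated reporter units; RORE-driven reporter mRNA quantified 24 h post-dosing by RT-PCR, 6-FAM primer extension, HpaI digestion and capillary electrophoresis. Bidirectional fit versus DMSO.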

[4] = ATG_Sox_CIS: Attagene CIS-FACTORIAL HepG2 Assay for human SRY-box transcription factor (SOX) (AID 2282960); details: HepG2 Attagene cis-factorial SOX reporter, mRNA; actives raise or lower the signal
In short: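 HepG2 cells transiently transfected with multiple cis-regulated reporter units, then dosed for 24 h. Reporter mRNA quantified by RT-PCR, fluorescent labelling, HpaI digestion and capillary electrophoresis; bidirectional fit versus DMSO.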

[5] = molecular target: Transcription factor Sp1 (Homo sapiens) (UniProt P08047); test: ATG_Sp1_CIS: Attagene CIS-FACTORIAL HepG2 Assay for human Specificity Protein 1 (Sp1) (AID 2282961); details: HepG2 Sp1 cis-reporter transcription, actives raise or lower the signal
In short: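 HepG2 cells transiently transfected with multiplexed cis-regulated reporter constructs, chemical exposure 24 h. Reporter mRNA quantified by RT-PCR with capillary electrophoresis; bidirectional fit relative to DMSO.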

[6] = ATG_SREBP_CIS: Attagene CIS-FACTORIAL HepG2 Assay for human Sterol Regulatory Element Binding (SREBP) (AID 2282962); details: HepG2 Attagene cis-factorial SREBP reporter, mRNA; actives raise or lower the signal
In short: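 Endogenous factor activity is measured in HepG2 through multiplexed reporter units under cis-element control. Following a 24 h incubation, reporter transcripts are reverse-transcribed, PCR-amplified and sized by capillary electrophoresis; activity is fitted in both directions relative to DMSO.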

[7] = molecular target: Signal transducer and activator of transcription 3 (Homo sapiens) (UniProt P40763); test: ATG_STAT3_CIS: Attagene CIS-FACTORIAL HepG2 Assay for human Signal Transducer and Activator of Transcription 3 (STAT3) (AID 2282963); details: HepG2, Attagene cis-factorial STAT3 reporter transcription; actives raise or lower the signal
In short: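 HepG2, MRTU-transfected, 24 h dosing. RNA → RT → PCR → FAM label → HpaI → CE. Bidirectional fit vs DMSO.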

[8] = ATG_TA_CIS: Attagene CIS-FACTORIAL HepG2 Assay for human TA Basal Promoter (AID 2282964); details: HepG2 Attagene CIS-factorial TA basal promoter reporter; actives raise or lower the signal
In short: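 Transfected HepG2, 24 h compound exposure; RNA → RT-PCR → FAM primer extension → HpaI cut → CE fluorescence. Gain/loss-of-signal fitted against DMSO negative control. Background-control readout.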

[9] = ATG_TCF_b_cat_CIS: Attagene CIS-FACTORIAL HepG2 Assay for human T-Cell-Factor with beta-catenin (TCF/b-cat) (AID 2282965); details: HepG2 TCF/beta-catenin cis-reporter transcription, actives raise or lower the signal
In short: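 HepG2 cells transiently transfected with multiple cis-promoter-regulated reporter transcription units, so endogenous transcription factor activity is measured. Reporter mRNA read 24 hours after dosing by RT-PCR, fluorescent labelling and capillary electrophoresis; bidirectional fitting against DMSO.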

[10] = ATG_TAL_CIS: Attagene CIS-FACTORIAL HepG2 Assay for human TAL Basal Promoter (AID 2282966); details: HepG2 Attagene cis-factorial TAL promoter reporter; actives raise or lower the signal;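 note: background control endpoint measuring basal TAL promoter reporter mRNA not a specific factor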
In short: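 Background-control endpoint: basal TAL promoter reporter transcripts in transiently transfected HepG2, measured 24 h after dosing. Read-out by RT-PCR with fluorescent primer extension and capillary electrophoresis; gain or loss of signal fitted relative to DMSO.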

[11] = ATG_VDRE_CIS: Attagene CIS-FACTORIAL HepG2 Assay for human Vitamin D Receptor Element (VDRE) (AID 2282968); details: HepG2 VDRE cis-reporter transcription, actives raise or lower the signal
In short: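 Steps: transfect HepG2 with multiple reporter transcription units; dose chemicals 24 h; isolate RNA; RT-PCR; label with 6-FAM primer extension; HpaI digest; capillary electrophoresis. Curves fitted both directions against DMSO.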

[12] = molecular target: Transcriptional activator Myb (Homo sapiens) (UniProt P10242); test: ATG_Myb_CIS: Attagene CIS-FACTORIAL HepG2 Assay for human Myeloblastosis (Myb) Proto-Oncogene Transcription Factor (AID 2282986); details: HepG2 Attagene CIS-FACTORIAL Myb reporter transcription; actives raise or lower the signal
In short: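 Transiently transfected HepG2 cells carrying a multiplexed cis-promoter reporter set report endogenous Myb activity after 24 h compound exposure. Reporter mRNA is read by RT-PCR with capillary electrophoresis of fluorescent products, fitted bidirectionally against DMSO.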

[13] = molecular target: Nuclear respiratory factor 1 (Homo sapiens) (UniProt Q16656); test: ATG_NRF1_CIS: Attagene CIS-FACTORIAL HepG2 Assay for human Nuclear Respiratory Factor 1 (NRF1) Orphan Gene (AID 2282987); details: HepG2 NRF1 cis-element reporter, Attagene multiplex; actives raise or lower the signal
In short: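 HepG2 cells transiently transfected with multiple cis-regulated reporter units, exposed 24 h. Reporter mRNAs measured by RT-PCR, fluorescent labelling, HpaI digestion and capillary electrophoresis; bidirectional fitting against DMSO.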

[14] = ATG_NFI_CIS: Attagene CIS-FACTORIAL HepG2 Assay for human Nuclear Factor I (NFI) (AID 2282989); details: HepG2 cis-regulatory reporter, NFI response element transcription; actives raise or lower the signal
In short: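 Read-out: reporter mRNA via RT-PCR plus capillary electrophoresis with fluorescence detection. Transiently transfected HepG2 (endogenous TF activity on cis promoters), 24 h compound exposure; gain or loss of signal fitted against DMSO.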

[15] = molecular target: Myc proto-oncogene protein (Homo sapiens) (UniProt P01106); test: ATG_Myc_CIS: Attagene CIS-FACTORIAL HepG2 Assay for human Myelocytomatosis (Myc) Proto-Oncogene Transcription Factor (AID 2282990); details: HepG2, Attagene cis-reporter transcription factor activity; actives raise or lower the signal
In short: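 HepG2 cells transiently transfected with multiple cis-promoter-driven reporter transcription units, so endogenous TF activity is read. After 24 h compound exposure, reporter mRNA was quantified by RT-PCR, 6-FAM labelling, HpaI digestion and capillary electrophoresis; bidirectional fit versus DMSO.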

[16] = ATG_NRF2_ARE_CIS: Attagene CIS-FACTORIAL HepG2 Assay for human Nuclear Factor Erythroid 2 Related Factor 2 (NFR2) response to Antioxidant Response Elements (ARE) (AID 2282992); details: HepG2 Attagene ARE/NRF2 reporter, transcription factor activity; actives raise or lower the signal
In short: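 Endogenous transcription factor activity in human liver HepG2 cells is tracked via a cis-element-driven reporter within a multiplexed set. mRNA induction is read by RT-PCR and capillary electrophoresis after 24 h, with DMSO as baseline.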

[17] = ATG_Oct_MLP_CIS: Attagene CIS-FACTORIAL HepG2 Assay for human Octamer-Binding Transcription Factor (Oct) (AID 2282993); details: HepG2 Attagene cis-factorial Oct reporter, mRNA; actives raise or lower the signal
In short: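 Read-out: reporter mRNA via RT-PCR plus capillary electrophoresis of 6-FAM-labelled fragments. Transiently transfected HepG2, 24 h exposure, endogenous TF activity on cis elements. Gain or loss of signal fitted relative to DMSO.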

[18] = molecular target: Cellular tumor antigen p53 (Homo sapiens) (UniProt P04637); test: ATG_p53_CIS: Attagene CIS-FACTORIAL HepG2 Assay for human p53 Transcription Factor (AID 2282994); details: HepG2 p53 cis-element reporter, Attagene mRNA; actives raise or lower the signal
In short: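 Steps: transfect HepG2 with multiplexed cis reporter constructs; dose chemicals 24 h; extract RNA, reverse-transcribe, PCR-amplify reporter sequences; FAM-label, HpaI-digest, resolve fragments by CE. Activity fitted both directions relative to DMSO.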

[19] = molecular target: Nuclear receptor subfamily 1 group I member 2 (Homo sapiens) (UniProt O75469); test: ATG_PXR_TRANS: Attagene TRANS-FACTORIAL HepG2 Assay for human Pregnane X Receptor (PXR) (AID 2283008; active = hit-call score of the fitted dose curve at least 0.9, where 1 is the maximum)
In short: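 HepG2 transfected (FuGene 6) with GAL4-UAS reporter units + PXR-Gal4 chimera; dosed 24 h. Total RNA → oligo(dT) RT → PCR → 6-FAM primer extension → HpaI cut → CE. Gain-of-signal vs DMSO.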

[20] = ATG_XTT_Cytotoxicity: Cytotoxicity Assessment in the Attagene TRANS-FACTORIAL HepG2 Assay (AID 2283584; active = hit-call score of the fitted dose curve at least 0.9, where 1 is the maximum)
In short: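 Viability endpoint from XTT after 24 h chemical exposure of reporter-transfected human HepG2 liver cells; signal loss fitted relative to DMSO negative control.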

Measured: outcome

Chain of Nuclear respiratory factor 1 (Homo sapiens) (Q16656 whole entry, looked up): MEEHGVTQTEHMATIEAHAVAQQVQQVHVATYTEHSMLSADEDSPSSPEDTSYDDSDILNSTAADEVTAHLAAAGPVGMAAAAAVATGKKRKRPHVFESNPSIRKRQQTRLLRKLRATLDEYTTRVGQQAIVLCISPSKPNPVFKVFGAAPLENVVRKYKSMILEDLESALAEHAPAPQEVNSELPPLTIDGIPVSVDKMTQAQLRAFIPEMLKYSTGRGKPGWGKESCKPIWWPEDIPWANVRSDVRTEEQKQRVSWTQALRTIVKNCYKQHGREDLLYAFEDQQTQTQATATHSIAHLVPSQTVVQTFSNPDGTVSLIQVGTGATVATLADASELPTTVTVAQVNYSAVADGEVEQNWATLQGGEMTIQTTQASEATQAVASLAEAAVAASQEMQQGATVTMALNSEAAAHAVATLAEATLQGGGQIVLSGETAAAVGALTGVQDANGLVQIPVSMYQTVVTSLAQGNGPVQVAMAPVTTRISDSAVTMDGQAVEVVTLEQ
Chain of Heat shock factor protein 1 (Homo sapiens) (Q00613 whole entry, looked up, the tested form may be a part): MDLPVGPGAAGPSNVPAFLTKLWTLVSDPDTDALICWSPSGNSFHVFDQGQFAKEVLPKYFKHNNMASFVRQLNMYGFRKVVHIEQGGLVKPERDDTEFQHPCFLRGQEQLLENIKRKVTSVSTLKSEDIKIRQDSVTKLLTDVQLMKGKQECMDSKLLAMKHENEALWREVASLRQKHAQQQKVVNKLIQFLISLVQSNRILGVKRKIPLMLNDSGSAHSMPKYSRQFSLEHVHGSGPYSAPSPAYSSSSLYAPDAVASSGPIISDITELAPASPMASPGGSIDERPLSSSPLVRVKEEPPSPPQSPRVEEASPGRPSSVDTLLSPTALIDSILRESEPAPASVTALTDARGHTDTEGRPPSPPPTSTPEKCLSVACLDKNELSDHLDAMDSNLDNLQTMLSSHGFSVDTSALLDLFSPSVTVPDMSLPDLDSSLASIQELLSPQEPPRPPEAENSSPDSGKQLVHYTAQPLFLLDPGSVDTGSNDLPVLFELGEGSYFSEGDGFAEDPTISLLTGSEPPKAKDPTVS
Chain of Transcriptional activator Myb (Homo sapiens) (P10242 whole entry, looked up): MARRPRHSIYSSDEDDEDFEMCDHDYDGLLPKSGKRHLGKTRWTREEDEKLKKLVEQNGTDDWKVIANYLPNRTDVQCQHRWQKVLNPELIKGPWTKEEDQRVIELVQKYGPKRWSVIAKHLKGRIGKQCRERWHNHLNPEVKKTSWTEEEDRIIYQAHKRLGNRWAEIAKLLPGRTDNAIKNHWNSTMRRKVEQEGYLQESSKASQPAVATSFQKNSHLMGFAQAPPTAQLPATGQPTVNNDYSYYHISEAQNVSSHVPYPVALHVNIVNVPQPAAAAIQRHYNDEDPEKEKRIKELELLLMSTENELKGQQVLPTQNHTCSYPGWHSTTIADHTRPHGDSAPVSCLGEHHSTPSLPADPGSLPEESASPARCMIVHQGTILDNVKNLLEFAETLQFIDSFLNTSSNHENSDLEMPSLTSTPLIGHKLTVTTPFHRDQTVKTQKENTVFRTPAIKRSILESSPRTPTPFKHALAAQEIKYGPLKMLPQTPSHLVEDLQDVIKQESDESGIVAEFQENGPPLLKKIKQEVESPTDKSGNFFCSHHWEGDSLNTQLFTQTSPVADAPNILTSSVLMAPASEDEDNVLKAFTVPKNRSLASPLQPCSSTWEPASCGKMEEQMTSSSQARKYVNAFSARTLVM
Chain of Signal transducer and activator of transcription 3 (Homo sapiens) (P40763 whole entry, looked up): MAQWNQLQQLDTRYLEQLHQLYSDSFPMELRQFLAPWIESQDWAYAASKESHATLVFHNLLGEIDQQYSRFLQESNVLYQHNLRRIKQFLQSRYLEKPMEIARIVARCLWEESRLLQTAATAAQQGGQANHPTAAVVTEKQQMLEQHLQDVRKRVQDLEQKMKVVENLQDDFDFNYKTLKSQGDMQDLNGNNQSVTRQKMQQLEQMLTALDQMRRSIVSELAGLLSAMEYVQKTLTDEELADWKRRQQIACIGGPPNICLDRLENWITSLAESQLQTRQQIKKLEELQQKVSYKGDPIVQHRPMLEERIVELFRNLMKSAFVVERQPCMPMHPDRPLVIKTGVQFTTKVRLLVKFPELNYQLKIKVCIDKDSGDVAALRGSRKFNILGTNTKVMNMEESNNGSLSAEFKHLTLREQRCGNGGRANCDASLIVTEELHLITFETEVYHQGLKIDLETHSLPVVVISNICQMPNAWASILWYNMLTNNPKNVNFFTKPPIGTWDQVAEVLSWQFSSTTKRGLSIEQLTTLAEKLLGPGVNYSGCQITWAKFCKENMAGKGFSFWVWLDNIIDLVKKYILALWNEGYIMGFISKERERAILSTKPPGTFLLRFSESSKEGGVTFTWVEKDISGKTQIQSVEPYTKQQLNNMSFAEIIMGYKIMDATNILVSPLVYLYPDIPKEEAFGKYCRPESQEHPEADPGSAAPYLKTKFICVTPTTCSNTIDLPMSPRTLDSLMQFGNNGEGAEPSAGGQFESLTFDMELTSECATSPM
Chain of Hepatocyte nuclear factor 3-beta (Homo sapiens) (Q9Y261 whole entry, looked up): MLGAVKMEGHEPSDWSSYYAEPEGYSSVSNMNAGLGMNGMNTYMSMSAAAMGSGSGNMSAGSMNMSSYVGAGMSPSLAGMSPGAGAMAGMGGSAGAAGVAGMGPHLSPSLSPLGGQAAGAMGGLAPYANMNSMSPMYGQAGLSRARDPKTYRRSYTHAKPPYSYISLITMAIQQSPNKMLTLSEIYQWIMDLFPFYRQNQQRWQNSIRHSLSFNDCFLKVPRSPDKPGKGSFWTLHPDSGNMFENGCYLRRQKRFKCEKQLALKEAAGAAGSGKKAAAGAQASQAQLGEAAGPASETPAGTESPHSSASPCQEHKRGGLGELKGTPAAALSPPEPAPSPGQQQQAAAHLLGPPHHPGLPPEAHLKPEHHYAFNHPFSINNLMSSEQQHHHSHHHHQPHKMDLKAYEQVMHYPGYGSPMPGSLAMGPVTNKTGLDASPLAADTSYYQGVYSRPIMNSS
Chain of Cellular tumor antigen p53 (Homo sapiens) (P04637 whole entry, looked up, the tested form may be a part): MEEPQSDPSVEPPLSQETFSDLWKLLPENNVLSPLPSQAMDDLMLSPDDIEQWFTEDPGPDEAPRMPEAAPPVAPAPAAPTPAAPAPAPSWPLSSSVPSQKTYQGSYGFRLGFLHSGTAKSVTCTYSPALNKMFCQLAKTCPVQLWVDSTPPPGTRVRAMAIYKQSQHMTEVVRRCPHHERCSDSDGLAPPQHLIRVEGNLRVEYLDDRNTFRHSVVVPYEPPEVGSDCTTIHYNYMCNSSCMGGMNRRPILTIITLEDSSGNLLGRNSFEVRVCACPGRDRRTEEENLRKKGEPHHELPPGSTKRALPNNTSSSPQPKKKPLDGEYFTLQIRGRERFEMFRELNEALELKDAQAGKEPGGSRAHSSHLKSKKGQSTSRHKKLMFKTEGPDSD
Chain of Myc proto-oncogene protein (Homo sapiens) (P01106 whole entry, looked up): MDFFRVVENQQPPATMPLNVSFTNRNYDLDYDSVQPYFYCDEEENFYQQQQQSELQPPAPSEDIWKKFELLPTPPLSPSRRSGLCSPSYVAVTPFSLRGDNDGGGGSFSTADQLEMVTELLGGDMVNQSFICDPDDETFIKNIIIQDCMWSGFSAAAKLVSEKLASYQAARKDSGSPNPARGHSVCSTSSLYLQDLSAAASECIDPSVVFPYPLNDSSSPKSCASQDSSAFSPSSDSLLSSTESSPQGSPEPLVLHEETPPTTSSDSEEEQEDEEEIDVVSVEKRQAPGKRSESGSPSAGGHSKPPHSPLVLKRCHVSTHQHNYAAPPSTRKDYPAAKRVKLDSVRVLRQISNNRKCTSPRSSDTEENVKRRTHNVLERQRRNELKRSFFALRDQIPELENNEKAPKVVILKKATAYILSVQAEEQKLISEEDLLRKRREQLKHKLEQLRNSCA
Chain of Transcription factor Sp1 (Homo sapiens) (P08047 whole entry, looked up): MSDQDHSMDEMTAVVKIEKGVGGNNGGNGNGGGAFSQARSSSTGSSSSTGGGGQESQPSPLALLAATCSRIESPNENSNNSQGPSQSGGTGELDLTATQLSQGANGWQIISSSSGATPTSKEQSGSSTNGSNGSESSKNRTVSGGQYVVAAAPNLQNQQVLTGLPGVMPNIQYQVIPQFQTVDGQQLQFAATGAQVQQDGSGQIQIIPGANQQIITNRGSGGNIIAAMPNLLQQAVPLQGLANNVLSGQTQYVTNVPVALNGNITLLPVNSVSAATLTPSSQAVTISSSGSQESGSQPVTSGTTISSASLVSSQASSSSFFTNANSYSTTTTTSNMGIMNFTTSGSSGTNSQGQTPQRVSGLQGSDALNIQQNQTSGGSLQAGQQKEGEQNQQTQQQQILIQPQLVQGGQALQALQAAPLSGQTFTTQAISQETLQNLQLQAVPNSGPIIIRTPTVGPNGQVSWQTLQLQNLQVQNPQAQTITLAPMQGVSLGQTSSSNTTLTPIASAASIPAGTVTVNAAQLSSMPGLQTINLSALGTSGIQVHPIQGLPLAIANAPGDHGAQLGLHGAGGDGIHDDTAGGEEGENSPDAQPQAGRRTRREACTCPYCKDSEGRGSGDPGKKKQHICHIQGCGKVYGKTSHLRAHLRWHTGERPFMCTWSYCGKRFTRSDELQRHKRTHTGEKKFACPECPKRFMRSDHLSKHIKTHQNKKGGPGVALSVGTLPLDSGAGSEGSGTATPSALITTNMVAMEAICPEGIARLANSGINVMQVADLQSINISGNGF
Chain of Nuclear receptor subfamily 1 group I member 2 (Homo sapiens) (O75469 whole entry, looked up, the tested form may be a part): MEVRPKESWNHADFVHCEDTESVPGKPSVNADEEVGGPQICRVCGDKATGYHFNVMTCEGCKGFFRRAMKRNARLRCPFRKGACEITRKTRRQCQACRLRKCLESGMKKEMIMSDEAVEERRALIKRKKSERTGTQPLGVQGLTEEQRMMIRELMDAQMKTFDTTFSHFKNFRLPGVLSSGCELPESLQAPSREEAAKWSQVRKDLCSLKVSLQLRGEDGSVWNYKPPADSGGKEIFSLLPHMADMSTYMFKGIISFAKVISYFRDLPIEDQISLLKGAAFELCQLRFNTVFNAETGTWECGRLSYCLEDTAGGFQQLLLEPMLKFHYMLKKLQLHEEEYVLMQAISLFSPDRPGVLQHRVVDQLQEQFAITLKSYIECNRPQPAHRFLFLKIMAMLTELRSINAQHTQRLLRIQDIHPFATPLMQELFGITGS

C=C(C)C(=O)OCC1CCCO1 (stereo not drawn)
not listed: [20]
inactive: all other assays above

CCCCOC(=O)COc1ccc(Cl)cc1Cl
inactive: all assays above

OCCc1ccccn1
not listed: [19]
inactive: all other assays above
